Source: PubChem BioAssay AID720650 (Broad Institute, 2013)
Unmarked numbers belong to inactive results. The source made the active and inactive calls. The rule behind the calls is not given here.

experiment: C difficile toxins, biochemical counterscreen, UDPG substrate absence, confirmatory dose response (AID 720650); details: series mostly up to 19.5 µM; activity change, negative = inhibition: at the top concentration

| Structure (SMILES) | activity change, negative = inhibition | AC50 |
| --- | --- | --- |
| Cc1ccc2c(c1)/C(=C/c1ccccc1C)C(=O)N2 | -14.1% |  |
| CCOC(=O)c1ccc(-n2c(CCC(=O)O)ccc2-c2ccc(F)cc2)cc1 | 10.7% |  |
| CCc1ccccc1NC(=S)N(Cc1ccc(C(=O)O)cc1)Cc1ccc(OC)c(OC)c1 | -12.3% |  |
| CCOc1ccc(NC(=O)c2ccc(CC)s2)c([N+](=O)[O-])c1 | -8.67% |  |
| O=C(Nc1ccc(O)cc1)c1ccc2c(c1)C(=O)N(Cc1ccco1)C2=O |  | 9.58 µM (active) |
| COc1ccc(C2=NS(=O)(=O)N(C)C(C(=O)NC(C)c3ccccc3)=C2)cc1OC (configuration not stated) | -14% |  |
| Cn1cc(C(CO)Cc2ccccc2)c2ccccc21 (configuration not stated) |  | > 39 µM |
| Cc1cc(N2CCCC2=O)cc(C)c1S(=O)(=O)Nc1c(C)nn(C)c1C | -5.53% |  |
| Cc1ccc(NS(=O)(=O)c2ccc(C)c(NC(=S)NCCN3CCOCC3)c2)c(C)c1 | -7.1% |  |
| CS(=O)(=O)N(CC(=O)Nc1ccc(S(=O)(=O)N2CCOCC2)cc1)c1ccccc1Br | -6.84% |  |
| CCN1CCN(c2oc(-c3ccccc3C)nc2S(=O)(=O)c2ccccc2)CC1 | -15.4% |  |
| Cc1cscc1-c1nc(NCC2CC2)nc2ccsc12 | 7.56% |  |
| CC1=NCCc2c1[nH]c1cc(O)ccc21 |  | 21.9 µM (active) |
| COc1ccc(NC(=O)CSc2nccn2C)cc1S(N)(=O)=O | 2.77% |  |
| CC(C)Cc1[nH]c(=O)c(C#N)c2c1CCC2 | 0.92% |  |
| NS(=O)(=O)c1cccc(NC(=O)c2ccc(NS(=O)(=O)c3cccc([N+](=O)[O-])c3)cc2)c1 | 20.8% |  |
| CO[C@@H]1CN(C)C(=O)c2cc(NC(=O)NC(C)C)ccc2OC[C@@H](C)N(S(C)(=O)=O)C[C@H]1C | 7.43% [at 6.8 µM] |  |
| CCOC(=O)c1nnn(-c2nonc2N)c1-c1ccccc1Cl | -7.96% |  |
| COc1nc(C)cc(C)c1S(=O)(=O)c1ccc(Cl)cc1 | -8.33% |  |
| COc1c2ccc(C(=O)NCCCCc3ccccc3)cc2nn1C | -14% |  |
| COCC#Cc1ccc2c(c1)O[C@@H](CN(C)C(=O)CC1CC1)[C@H](C)CN([C@@H](C)CO)S2(=O)=O | -7.14% |  |
| COc1ccc(C(=O)OCC(=O)Nc2ccc3[nH]c(=O)[nH]c3c2)c(OC)c1OC | -9.79% |  |
